Here are results for 43 molecules from PubChem BioAssay AID652053 (Broad Institute, 2013).

Out of some 1,300 compounds screened, about 930 (72%) were called active. So high a share suggests a set chosen from earlier hits. Not all results are given here. Measured potencies and affinities stand elsewhere. Values without a mark were called inactive.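 Rule for the calls: active = fitted curve reaches 40% activation signal increase at or below the top valid tested concentration in every replicate test; inconclusive = replicate tests disagree in their calls; inactive = all replicate tests inactive, including effects opposite the expected signal rise.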

This test can be described thus: suppression of miR-122 activity, Renilla luciferase sensor – cell-based, Huh7 psiCHECK-miR122, cherry-pick, dose response (AID 652053). As to conditions: Huh7 psiCHECK-miR122 Renilla luciferase reporter, 48 h; series mostly up to 35 µM; activation (miR-122 inhibition): at the top concentration.
Turning to `Cc1cc(C(=O)N2CCc3ccccc32)n(-c2ccccc2)n1`, the “activation (miR-122 inhibition)” value was 15.6%.
Next, `C/C(=N\NC(=O)c1cc(-c2cccs2)nc2ccccc12)c1ccccn1`: -5.64%; `CC(C)n1cc(NC(=O)c2cc(-c3ccccc3)on2)cn1`: -6.08%.
Next, `O=C(C[C@@H]1CC[C@H]2[C@@H](COC[C@@H](O)CN2C(=O)C2CCCC2)O1)NCc1ccncc1`: -14.2%; `O=C(COc1ccccc1F)c1ccc(O)cc1O`: 15.5%; `COc1ccccc1N1CCN(S(=O)(=O)c2ccc(F)cc2)CC1`: -3.23%.
Next, `Cc1c(C(=O)N(C)CCC#N)oc2ccc(S(=O)(=O)N3CCOCC3)cc12`: -3.44%; `COc1ccc(NC(=O)N(C)C[C@H]2Oc3ccc(NC(=O)Nc4ccc(C(F)(F)F)cc4)cc3CC(=O)N([C@@H](C)CO)C[C@H]2C)cc1`: 37.5%.
Take `COc1ccc(NC(=O)N(C)C[C@H]2Oc3ccc(NC(=O)Nc4ccc(C(F)(F)F)cc4)cc3CC(=O)N([C@H](C)CO)C[C@H]2C)cc1`: the “activation (miR-122 inhibition)” value was 16% [at 30 µM].
Regarding `COc1ccc(NC(=O)N(C)C[C@H]2Oc3ccc(NC(=O)Nc4ccc(C(F)(F)F)cc4)cc3CC(=O)N([C@H](C)CO)C[C@@H]2C)cc1`, the “activation (miR-122 inhibition)” value was -1.37%.
Next, `COc1ccc(NC(=O)N(C)C[C@@H]2Oc3ccc(NC(=O)Nc4ccc(C(F)(F)F)cc4)cc3CC(=O)N([C@H](C)CO)C[C@@H]2C)cc1`: 8.26%; `C[C@@H]1CN([C@@H](C)CO)C(=O)c2cc(NC(=O)CCC(F)(F)F)ccc2O[C@@H]1CN(C)C(=O)Nc1ccc2c(c1)OCO2`: -9%; `COc1ccc(NC(=O)N(C)C[C@@H]2Oc3ccc(NC(=O)Nc4ccc(C(F)(F)F)cc4)cc3CC(=O)N([C@@H](C)CO)C[C@H]2C)cc1`: -1.45% [at 30 µM].
Next, `COc1ccc(NC(=O)N(C)C[C@H]2Oc3ccc(NC(=O)Nc4ccc(C(F)(F)F)cc4)cc3CC(=O)N([C@@H](C)CO)C[C@@H]2C)cc1`: 2.76% [at 30 µM].
As for `COc1ccc(NC(=O)N(C)C[C@@H]2Oc3ccc(NC(=O)Nc4ccc(C(F)(F)F)cc4)cc3CC(=O)N([C@H](C)CO)C[C@H]2C)cc1`, the “activation (miR-122 inhibition)” value is 4.93%.
Next, `Cc1ccc(S(=O)(=O)N(C)C[C@@H]2Oc3ccc(NC(=O)Nc4ccc(C(F)(F)F)cc4)cc3CC(=O)N([C@@H](C)CO)C[C@@H]2C)cc1`: -7.06%; `Cc1ccc(S(=O)(=O)N(C)C[C@@H]2Oc3ccc(NC(=O)Nc4ccc(C(F)(F)F)cc4)cc3CC(=O)N([C@H](C)CO)C[C@@H]2C)cc1`: 12.7%; `CSC(=S)NCc1cccnc1`: 33.8%.
On to `Cc1ccc(NC(=O)N(C2=NCC(C)S2)c2ccccc2)cc1` (stereo not drawn), for which the “activation (miR-122 inhibition)” value was 7.27%.
Next, `Cc1ccc(SC(C)C(=O)NCCC2=CCCCC2)cc1` (stereo not drawn): 0.132%.
Next, `Cn1c(=O)c2cc(S(=O)(=O)NCCC(=O)NCCC3=CCCCC3)ccc2n(C)c1=O`: -7.18%; `Cc1ccc(-c2nnc(SCc3ccc(C#N)cc3)n2Cc2ccco2)cc1`: 25.7%; `COc1ccc(OC)c(-n2cc3c(=O)n(C)c(=O)n(C)c3c2)c1`: 22.8%.
Next, `CC(C)c1cc(C(=O)N/N=C/C(Br)=C/c2ccccc2)n[nH]1`: 38%; `O=C(Nc1nc2c(s1)CCc1ccccc1-2)c1ccco1`: 33%; `CCc1nc2ccc(C(=O)N3CCN(C(=O)c4ccco4)CC3)cn2c1N(C)C(=O)COc1ccccc1`: -12.7%.
As for `Cc1ccc(NC(=O)COc2ccc(Br)cc2CO)cc1`, the “activation (miR-122 inhibition)” value is -3.88%.
For `CC(=O)N1[C@H](CNC(=O)CN(C)C)[C@H](c2ccc(C3=CCCCC3)cc2)[C@@H]1CO`, the “activation (miR-122 inhibition)” value is 0%.
Next, `CC(=O)N(C)C[C@@H]1[C@@H](c2ccc(-c3cccnc3)cc2)[C@H](CO)N1C(=O)C1CC1`: -1.89%; `CC(=O)N(C)C[C@H]1[C@H](c2ccc(-c3cccnc3)cc2)[C@@H](CO)N1C(=O)C1CC1`: 4.37%; `CN1[C@H](CO)[C@@H]2c3ccccc3N(C(=O)c3ccc(F)cc3)C[C@@H]21`: 15.8% [at 30 µM].
Next, `O=C(Nc1ccccc1F)N1C[C@@H]2[C@H](c3ccccc31)[C@H](CO)N2C(=O)c1ccc(F)cc1`: 24.2% [at 30 µM].
Next, `CC(=O)N1C[C@H]2[C@@H](c3ccccc31)[C@@H](CO)N2C(=O)c1ccc(F)cc1`: -1.27%; `O=C(c1ccc(F)cc1)N1C[C@H]2[C@@H](c3ccccc31)[C@H](CO)N2C(=O)c1ccc(F)cc1`: 12.4%.
For `CC(=O)N1[C@H](CO)[C@@H]2c3ccccc3N(C(=O)c3ccc(F)cc3)C[C@@H]21`, the “activation (miR-122 inhibition)” value is 16.7%.
Next, `O=C(Nc1ccccc1F)N1C[C@@H]2[C@H](c3ccccc31)[C@@H](CO)N2C(=O)c1ccc(F)cc1`: 17%; `O=C(Nc1ccccc1F)N1C[C@H]2[C@@H](c3ccccc31)[C@H](CO)N2C(=O)c1ccc(F)cc1`: 15.8%.
Next, `CC(C)C(=O)Nc1ccc2c(c1)C(=O)N(C)[C@@H]1CC[C@@H](CC(=O)NCc3cccc(F)c3)O[C@H]1CO2`: -10.4%; `CC(C)C(=O)Nc1ccc2c(c1)C(=O)N(C)[C@@H]1CC[C@H](CC(=O)NCc3cccc(F)c3)O[C@@H]1CO2`: 8.41%; `CN1C(=O)c2cc(NC(=O)C3CC3)ccc2OC[C@H]2O[C@H](CC(=O)NCc3cccc(F)c3)CC[C@H]21`: -7.82%.
Next, `Cc1ccc2c(CN3CCCc4ccccc43)cc(=O)oc2c1C`: -5.95%; `C[C@H](CO)N1C[C@H](C)[C@@H](CN(C)Cc2ccncc2)Oc2c(NC(=O)C3CCOCC3)cccc2C1=O`: 9.97%; `CNC[C@H]1Oc2c(NC(=O)C3CCOCC3)cccc2C(=O)N([C@H](C)CO)C[C@@H]1C`: -3.4%.
